We go through seven compounds from PubChem BioAssay (Tox21).

A number with no mark means an inactive call. Results filed as inconclusive are left out. Calls of active or inactive are those of the source. Unless noted, the call rests on the fitted dose curve; in most records, active means well fitted curve in the direction sought with a large enough effect in the repeat runs; inconclusive means weak or mixed curves; inactive means no such curve, though single readings can be large; an effect the other way counts as inactive or inconclusive.

Assay [1] concerns the target Thyrotropin receptor (Homo sapiens) (UniProt P16473). Nature of the assay: qHTS assay to identify small molecule agonists of the thyroid stimulating hormone receptor (TSHR) signaling pathway (AID 1224843; calls by dose curve; further: nearly all actives have a fitted effect of over 45% in size). Summed up: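 HEK293/TSHR, 800 cells/well; cpd 30 min RT; add cAMP-d2 + anti-cAMP-cryptate, 1 h RT; fluorescence read on plate reader. 15-pt titration, n=3.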
Assay [2] is described as follows: qHTS assay to identify small molecule agonists of the hypoxia (HIF-1) signaling pathway - cell viability counter screen (AID 1224844; calls by dose curve; further: nearly all actives have a fitted effect of over 50% in size). Summed up: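 Viability counter screen: HRE-bla ME-180 cells plated 5 hrs before compound addition, treated 17 hrs at 37C and 5% CO2, then CellTiter-Glo added after the FRET reporter read; luminescence after 30 min.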
Assay [3] in a line: qHTS assay to identify small molecule agonists of H2AX (AID 1224845; active means well fitted activation curve with a large enough effect in the signal ratio in the repeat runs, not every such curve was filed as active; the % refers to the signal ratio). In outline:
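Wild-type CHO-K1 cells, plated overnight, exposed 3hr at 37C to 15 concentrations (0.76% DMSO final). Lysed, then HTRF anti-pH2AX (S139) cryptate and anti-H2AX-d2 antibodies, 24 hr room temperature; 665/620 nm emission read.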
(In general: qHTS replaces the single test concentration by a dilution series.)

Assay [4] can be described thus: qHTS assay to identify small molecule agonists of the hypoxia (HIF-1) signaling pathway (AID 1224846; active means well fitted activation curve with a large enough effect in the signal ratio in the repeat runs, not every such curve was filed as active; the % refers to the signal ratio). Summed up:
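Agonist mode reporter screen. ME-180 cells stably expressing bla under HRE control received test compounds in DMSO for 17 hrs (37C, 5% CO2), and beta-lactamase activity was then detected with the CCF4-AM FRET substrate.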

Assay [5] is described as follows: qHTS assay to identify small molecule agonists of H2AX - cell viability counter screen (AID 1224847; calls by dose curve; further: top concentration of the series differs between compounds; nearly all actives have a fitted effect of over 30% in size). Summed up:
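We seed wild-type CHO-K1 cells overnight, treat them for 3 hr at 37C with compounds in 15-concentration series, and quantify remaining viability by CellTiter-Glo luminescence.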

The nature of assay [6]: qHTS RealTime-Glo MT Cell Viability Assay in HepG2 cells - 24 hour (AID 1224867). Further: nearly all actives have a fitted effect of over 50% in size. In outline: (§1)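 Compound treatment began 5 h after plating HepG2 cells (600/well) with NanoLuc luciferase and prosubstrate. Plates stayed at 37 C for 40 h; luminescence was captured at six time points, 0 h through 40 h.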
Assay [7] in a line: qHTS RealTime-Glo MT Cell Viability Assay in HEK293 cells - 32 hour (AID 1224868). Further: top concentration of the series differs between compounds; nearly all actives have a fitted effect of over 50% in size. In outline:
(§2)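 Quantitative high-throughput screen of the Tox21 10K library in HEK293: cells and RealTime-Glo reagents plated together, compound added at 5 h, luminescence monitored through 40 h at 37 C.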

Assay [8] in a line: A CellTox Green Cytotoxicity Assay to monitor cytotoxicity in HEK293 cells - 0 hour (AID 1224869). Further: nearly all actives have a fitted effect of over 50% in size. Summed up:
(§3)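 Dead-cell fluorescence measured kinetically: asymmetric cyanine dye, HEK293, 600 cells/well, 5 h settle, 23 nL cpd/DMSO, 37 C, reads 0–40 h every 8 h.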

Assay [9] is described as follows: qHTS RealTime-Glo MT Cell Viability Assay in HepG2 cells - 40 hour (AID 1224870). Further: nearly all actives have a fitted effect of over 50% in size. In outline:
(§4)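 HepG2 cells (600/well) mixed with RealTime-Glo MT reagent, settled 5 h at 37 C/5% CO2 before compound addition. Nonlytic NanoLuc luminescence from viable-cell prosubstrate reduction read repeatedly during 40 h treatment at 37 C.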

The nature of assay [10]: A CellTox Green Cytotoxicity Assay to monitor cytotoxicity in HEK293 cells - 40 hour (AID 1224871). Further: nearly all actives have a fitted effect of over 45% in size. In outline:
as §3

Assay [11] can be described thus: qHTS RealTime-Glo MT Cell Viability Assay in HEK293 cells - 16 hour (AID 1224872). In outline:
as §2

Assay [12] in a line: qHTS RealTime-Glo MT Cell Viability Assay in HepG2 cells - 8 hour (AID 1224873). Further: nearly all actives have a fitted effect of over 55% in size. Summed up: as §4
Assay [13] in a line: qHTS RealTime-Glo MT Cell Viability Assay in HEK293 cells - 40 hour (AID 1224874). Further: nearly all actives have a fitted effect of over 50% in size. Further: potency means the concentration at half of the fitted maximal effect. The conditions noted are these: RealTime-Glo luminescence; max response: stronger effect = lower value. Summed up: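 600 HEK293 cells per well, dispensed already mixed with RealTime-Glo MT reagents. Compound dosing came 5 h later. The same wells were read for luminescence at 0, 8, 16, 24, 32 and 40 h of exposure at 37 C.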

The nature of assay [14]: A CellTox Green Cytotoxicity Assay to monitor cytotoxicity in HEK293 cells - 24 hour (AID 1224875). Further: nearly all actives have a fitted effect of over 45% in size. Summed up: as §3
Assay [15] is described as follows: A CellTox Green Cytotoxicity Assay to monitor cytotoxicity in HepG2 cells - 16 hour (AID 1224876). Further: nearly all actives have a fitted effect of over 45% in size. In outline:
(§5)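 First, HepG2 cells (600/well) mixed with reagent were plated; second, after 5 h at 37 C they received compounds via pintool; third, fluorescence was measured at 0 h through 40 h at 8 h intervals.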

Assay [16] can be described thus: qHTS RealTime-Glo MT Cell Viability Assay in HepG2 cells - 32 hour (AID 1224877). Further: nearly all actives have a fitted effect of over 55% in size. In outline: as §1
Assay [17] is described as follows: A CellTox Green Cytotoxicity Assay to monitor cytotoxicity in HepG2 cells - 24 hour (AID 1224878). Further: nearly all actives have a fitted effect of over 45% in size. Summed up: as §5
Assay [18] is described as follows: A CellTox Green Cytotoxicity Assay to monitor cytotoxicity in HepG2 cells - 40 hour (AID 1224879). Further: nearly all actives have a fitted effect of over 40% in size. In outline:
as §5

A short description of assay [19]: qHTS assay to identify small molecule antagonists of the estrogen related receptor (ERR) signaling pathway from Tox21 library (AID 1224848). Further: nearly all actives have a fitted effect of over 50% in size. Summed up: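 Compounds dissolved in DMSO are pin-transferred onto ERR reporter cells (2,000 per well) that have settled for 6 h at 37 C. Plates then incubate 18 h at 37 C before ONE-Glo luciferase reagent and a luminescence read 30 min later.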

Assay [20] can be described thus: qHTS assay to identify small molecule agonists of the estrogen related receptor (ERR) signaling pathway from Tox21 library (AID 1224849; calls by dose curve; further: nearly all actives have a fitted effect of over 15% in size). The note with it: ERR reporter cell line, ONE-Glo luciferase, 18 h; at 92.4 µM (top of the series) unless noted. Summed up:
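Quantitative HTS in agonist format: NTP ERR cell line, compounds transferred in DMSO after 6 h plating, 18 h incubation at 37 C, ONE-Glo luminescence endpoint.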
On the % scale 0 is the no-effect control and ±100 the full control effect.

Sequence of Thyrotropin receptor (Homo sapiens) (P16473 whole entry, looked up): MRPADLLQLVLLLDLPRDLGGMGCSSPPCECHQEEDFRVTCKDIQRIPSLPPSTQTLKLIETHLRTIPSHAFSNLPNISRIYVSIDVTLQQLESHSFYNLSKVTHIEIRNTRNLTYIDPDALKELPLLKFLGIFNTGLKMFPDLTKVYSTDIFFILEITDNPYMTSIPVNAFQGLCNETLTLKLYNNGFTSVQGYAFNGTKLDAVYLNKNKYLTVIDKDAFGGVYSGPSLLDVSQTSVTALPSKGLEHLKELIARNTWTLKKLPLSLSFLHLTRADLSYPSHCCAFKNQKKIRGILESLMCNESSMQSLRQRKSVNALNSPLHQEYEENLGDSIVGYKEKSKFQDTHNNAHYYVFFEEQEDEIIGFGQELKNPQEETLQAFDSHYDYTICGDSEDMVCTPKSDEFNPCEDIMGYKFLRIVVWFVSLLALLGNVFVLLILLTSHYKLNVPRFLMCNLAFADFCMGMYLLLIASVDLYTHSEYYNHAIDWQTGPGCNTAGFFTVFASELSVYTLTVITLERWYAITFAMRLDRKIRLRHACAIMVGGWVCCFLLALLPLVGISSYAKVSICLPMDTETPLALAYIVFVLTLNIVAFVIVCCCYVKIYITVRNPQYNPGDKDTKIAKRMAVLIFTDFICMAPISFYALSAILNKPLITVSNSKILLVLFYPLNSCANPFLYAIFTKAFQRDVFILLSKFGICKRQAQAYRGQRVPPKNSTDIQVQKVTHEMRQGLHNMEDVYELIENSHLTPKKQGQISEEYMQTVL

As to `C=CC(=O)O`, the Potency result in assay [1], in assay [2], in assay [3], in assay [5], in assay [6] and in [7] was “inactive” throughout. The Potency result in assay [8], in [9], in assay [10], in assay [11], in assay [12] and in assay [14] was “inactive” in each case. Besides, the Potency result in [15], in assay [16], in [17] and in assay [18] was “inactive” throughout. For the same compound, the outcome in [4] was inactive. For the same compound, the max response in assay [13] was -0.787%.
Take `CC(C)c1ccc(C#N)cc1`: the Potency result in assay [1], in [2], in assay [3], in assay [5], in assay [19] and in assay [8] was “inactive” each time. Besides, the Potency entry in assay [9], in [12], in [14], in assay [16] and in assay [18] was “inactive” each time. Moreover, in [4], the compound was classed as inactive. The activity change, positive = activation in assay [20] was -9.84%. Also, the Potency in assay [13] is 15.5 µM (active).
As for `C=C(C)C(=O)OCCC(F)(F)C(F)(F)C(F)(F)C(F)(F)C(F)(F)C(F)(F)F`, the Potency entry in assay [1], in assay [2], in assay [3], in [5], in assay [6] and in assay [8] was “inactive” throughout. The Potency entry in assay [9], in assay [10], in assay [11], in [12], in assay [14] and in assay [15] was “inactive” each time. Moreover, the Potency result in assay [16], in [17] and in assay [18] was “inactive” throughout. In assay [4], the compound was classed as inactive. Also, the max response in [13] was 0.419%.
`N[C@@H](Cc1cc(I)c(O)c(I)c1)C(=O)O`: the Potency entry in [1], in assay [2], in assay [3], in [5], in assay [19] and in [6] was “inactive” in each case. Moreover, the Potency entry in assay [7], in assay [8], in [9], in assay [10], in [11] and in assay [12] was “inactive” each time. Further, the Potency result in [14], in assay [15], in assay [16], in assay [17] and in assay [18] was “inactive” each time. For the same compound, the max response in [13] was 3.01%.
Consider `O=C(O)c1cccc(Oc2ccccc2)c1`, for which the Potency result in [1], in [2], in assay [3], in assay [19], in [7] and in assay [8] was “inactive” throughout. Further, the Potency entry in assay [9], in assay [10], in assay [11], in assay [12], in assay [14] and in [15] was “inactive” throughout. Further, the Potency entry in assay [16], in assay [17] and in assay [18] was “inactive” each time. Besides, in assay [4], the outcome was inactive. Moreover, the max response in assay [13] was -1.97%.
In the case of `CC(=O)N[C@@H](Cc1ccc(O)cc1)C(=O)O`, the Potency result in assay [1], in assay [2], in assay [3], in [5], in assay [19] and in assay [6] was “inactive” in each case. In addition, the Potency entry in [7], in assay [8], in [9], in assay [10], in assay [11] and in assay [12] was “inactive” in each case. For the same compound, the Potency result in assay [14], in assay [15], in assay [16], in [17] and in [18] was “inactive” throughout. In assay [20], the activity change, positive = activation is 1.4% [at 42.5 µM]. The max response in assay [13] was 8.17%.
Regarding `Nc1c(Cl)cc(Cl)cc1[N+](=O)[O-]`, the Potency entry in assay [1], in assay [2], in assay [3], in assay [19], in assay [7] and in assay [8] was “inactive” throughout. Also, the Potency result in assay [9], in assay [10], in [11], in assay [12], in [14] and in [16] was “inactive” each time. Further, in assay [4], the compound was called inactive. The max response in assay [13] was 7.12%.
